Laboratory results reported in PubChem BioAssay AID651784 (National Center for Advancing Translational Sciences (NCATS), 2012).
Where “and” joins values, the source holds several entries; their conditions need not be identical. Equal values may be shown once. Inconclusive results are not listed. Calls of active or inactive are those of the source. The call rests on the fitted dose curve; in most records, active means well fitted inhibition curve with a large enough effect; inconclusive means small, poorly fitted or top-dose-only effect; inactive means no such curve, though single readings can be large or run the other way.

assay: Acumen qHTS Assay for Inhibitors of the mTORC1 Signaling Pathway in MEF (Tsc2-/-, p53-/-) Cells: Hit Validation; details: Acumen imaging; activity change, negative = inhibition: at 37.3 µM (top of the series);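 further: phospho-rpS6 Ser235/236 immunofluorescence normalized to propidium iodide cell count; nearly all actives have a fitted effect of over 65% in size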;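 on activity change, negative = inhibition: cells exposed to compound for 24 hours; plate controls were DMSO for no effect and 7.5 nM rapamycin control for full effect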
Potency means the concentration at half of the fitted maximal effect.

SMILES	Potency	activity change, negative = inhibition
Cc1cccc(NC(=O)c2nc(S(C)(=O)=O)ncc2Cl)c1	2.07 µM (active)	–
Cc1ccc2[nH]c(=O)c3cc(C(=O)NCCCN4CCC(C)CC4)sc3c2c1	13.1 µM (active)	–
CCN(CC)CCNC(=O)c1ccc(Cn2c(=O)c3cccn3c3cccnc32)cc1	–	-24.3%
O=c1oc2ccccc2cc1-c1cn2cc(Cc3ccccc3F)sc2n1	16.5 µM (active)	–
CCCS(=O)(=O)c1c(S(=O)(=O)CCC)c2cc(C(C)(C)C)ccn2c1C(=O)c1ccc(OC)c(OC)c1	–	-5.67%
Cc1ccc(C(=O)/C=C/c2cn(CC(O)CN3CCCCCC3)c3ccccc23)cc1 (configuration not stated)	18.5 µM (active)	–
Cc1cccc(N2CCN(C(=O)C3CCN(C(=O)c4cc5sccc5n4C)CC3)CC2C)c1 (configuration not stated)	–	-39.1%
CCC1CCc2nc3sc(C(=O)Nc4ccc(C)cc4)c(N)c3cc2C1 (configuration not stated)	8.26 µM (active)	–
CCOC(=O)N1CCN(Cc2nc3cc(NC(=O)CC(C)C)ccc3n2C(C)C)CC1	2.61 µM (active)	–
COc1ccc(CCNC(=O)c2ccc3c(c2)N(Cc2ccccc2)CCS3)cc1OC	5.21 µM (active)	–
CN(Cc1ccccc1)C(=O)CSc1c2c(nc3ccc(Cl)cc13)CCCC2	–	9.63%
O=S(=O)(c1cccc2cnccc12)N1CCCNCC1	–	-7.7%
COC(=O)c1ccc(Nc2nnc(-c3ccc(C)c(S(=O)(=O)N4CCN(C)CC4)c3)c3ccccc23)cc1	–	-21.5%
COc1ccc(Cl)cc1C1CC(=O)Nc2cc3c(cc21)OCCO3 (configuration not stated)	–	-26.9%
Cc1ccc(C(C)C)c(OCC(=O)Nc2cc(-c3nc4ccccc4[nH]3)ccc2C)c1	–	-3.97%
COc1ccc(CC(=O)Nc2sc3c(c2C(=O)Nc2cccc(C)c2)CCCCC3)cc1	4.14 µM (active)	–
CCOC(=O)c1sc2ccccc2c1S(=O)(=O)Nc1ccc(CC)cc1	–	-9.52%
Cn1nnnc1SCCCNCc1ccccc1OCc1ccc(Cl)cc1	–	-60%
CCCCOc1ccc(Cn2c(=O)sc3ccccc32)cc1	–	-17%

SMILES	Potency	activity change, negative = inhibition
CCS(=O)(=O)c1ccccc1C(=O)N(Cc1cccnc1)c1nc2cc(C)c(C)cc2s1	–	-10%
CCOC(=O)c1ccc(N2C(=O)c3n[nH]c(C)c3C2c2cccc(Br)c2)cc1 (configuration not stated)	–	4.8%
Cc1ccc(NC(=O)CCS(=O)(=O)c2ccc3nc(C)sc3c2)cc1	–	-65.5%
COc1ccccc1CNC(=O)CCCn1c(=O)c2cccn2c2ccccc21	–	-1.89%
Cc1cccc(N2CCN(c3ncnc4c3nc3n4CCCCC3)CC2C)c1 (configuration not stated)	3.29 µM (active)	–
Oc1ccccc1Nc1nc(-c2ccccc2)c2cc(Cl)ccc2n1	–	-6.7%
Cc1ccc(-c2csc(-c3cc4c([nH]c3=O)CC(c3ccccc3)CC4=O)n2)cc1 (configuration not stated)	0.927 µM (active)	–
COc1cc(C)ccc1OCCn1c(-c2ccc(Cl)cc2)nc2ccccc2c1=O	–	-1.14%
CCS(=O)(=O)c1oc(-c2ccc(F)cc2)nc1S(=O)(=O)c1ccc(Br)cc1	4.14 µM (active)	–
CC(C)N(C(=O)CSc1nc2ccc(Cl)cc2[nH]1)c1ccccc1	–	-16%
Cc1nn(CC(=O)NCc2ccccc2Cl)c(=O)c2cccn12	–	6.27%
CC(=O)Nc1ccc(NC(=O)c2nc(S(=O)(=O)Cc3ccc(F)cc3)ncc2Cl)cc1	2.61 µM (active)	–
COc1cccc(-n2c(-c3ccco3)nc3c(cnn3-c3ccc(C)cc3)c2=O)c1	–	15.6%
Cc1cc(C)c(/C=C2\C(=O)Nc3ccccc32)[nH]1	–	0.812% and 7.57%
Cc1cccn2c(Nc3ccccc3)c(-c3cccs3)nc12	–	26.1%
Cc1c(C(=O)OCCOc2ccccc2)[nH]c2c1C(=O)CC(c1ccccc1)C2 (configuration not stated)	0.117 µM (active)	–
COc1ccc(NC(=O)C(NC(=O)/C=C\c2ccc3c(c2)OCO3)c2ccccc2)cc1 (configuration not stated)	11.7 µM (active)	–
COc1ccc(NC(=O)c2c(NC(=O)COc3ccccc3)sc3c2CCC(C)C3)cc1 (configuration not stated)	–	6.92%
